# BRCA1 expr act – qHTS Assay to Identify Small Molecule Activators of BRCA1 Expression | MCF7-BRCA1-FFLuc reporter, luminescence, 48 h; response scale: scaled: vehicle 0%, 10 µM genistein 100% | Potency, µM (top dose mostly 46.1 µM), actives largely listed as activators | 1.1% of 380,000 active | AID 624202, 2012; also: nearly all actives have a fitted effect of over 80% in size
#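 Luminescence from a BRCA1-driven firefly luciferase in MCF7 cells was read after 48 h compound exposure at 37 C. Data normalized against DMSO and a 10microM genistein activation control, then curve-fitted across the titration.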
# TCR activator – Activators of T cell receptors: qHTS campaign; Potency, µM (series often up to 9.22 µM), usual class: activators; 330,000 tested, under 10 active; primary human leukocytes, anti-CD3, IL-2 HTRF, 48 h
#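 Primary human leukocytes were stimulated with a-CD3 beads plus compounds for 48 hr without co-stimulation; secreted IL-2 was quantified by HTRF using a-IL-2-K (europium cryptate) and a-IL-2-d2, excited at 320nm with acceptor emission read at 665nm.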
# Akt phos inh – HTS Assay for Inhibitors of Akt Phophorylation: Primary Screen; Neuro2A IGF-stimulated pAkt S473 HTRF, 20 min; active compounds read low; activity change, % for hits at 50 µM; 0.32% of 360,000 active; AID 651550, 2012; in the data active = activity change below about -80%; inconclusive = mostly about -51% to -80%
#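 Single-point screen (50 µM final compound) in Neuro2A cells stimulated 20 min with 6 nM IGF at 37 deg C. After lysis, Ser473-phosphorylated Akt read by HTRF (ex 330 nm, em 615/665 nm) as the 665/615 ratio.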
# PINK1 expr mod – A Quantitative High throughput Screen to Identify Chemical Modulators of PINK1 Expression; Potency, µM (titrated, usually from 76.6 µM), usual class: activators; PINK1 immunofluorescence, high-content cytometry, 24 h; AID 624263, 2012; 0.2% of 410,000 active; active = well fitted activation curve with a large enough effect; inconclusive = small, poorly fitted or top-dose-only effect; cell line not stated here; also: nearly all actives have a fitted effect of over 65% in size
#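 Cells are seeded, rested 12 hours, then given compound at five concentrations or DMSO for 24 hours. After fixation, blocking and antibody staining, PINK1 amount and mitochondrial localization are scored; CCCP serves as control.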
# Numbers stand for hits; – = inactive; ? = inconclusive; · = no result given. Most compounds without a hit are left out; they make up all but 1.5% or so of the library. Unless noted, calls follow the shape of the dose curve; as a rule, active = well fitted curve in the direction sought with a large enough effect; inconclusive = small, poorly fitted or top-dose-only effect, or another doubt; inactive = no such curve, though single readings can be large; an effect the other way counts as inactive or inconclusive.
SMILES,BRCA1 expr act,TCR activator,Akt phos inh,PINK1 expr mod
COc1ccc(NC(=O)c2cccc(Oc3ccccc3)c2)cn1,–,–,–,–
O=C(NC1CCCCCCC1)c1c(O)c2ccccc2[nH]c1=O,10µM,–,–,·
O=C(Nc1cccc(-c2nnc(-c3ccccc3)o2)c1)C1CC1,8.9µM,–,–,–
COc1ccc(/C=C/c2nc(C#N)c(NCCc3ccccc3)o2)cc1OC,·,·,·,–
CCOC(=O)C(CC)Sc1ccc2nnc(CCNS(=O)(=O)c3ccc(C)cc3)n2n1 (centres undefined),·,·,·,–
O=C(CSc1nnc(-c2cccc(Cl)c2)o1)Nc1ccc2c(c1)OCCO2,7.9µM,–,–,–
O=C(Nc1ccon1)c1ccc(S(=O)(=O)N2CCCCCC2)cc1,–,–,-115.9%,–
Cc1ccc(NC(=O)c2nnn(-c3ccc4c(c3)OCCO4)c2N)cc1,5.62µM,–,–,–
COc1cc(N=Nc2ccc3ccccc3c2)ccc1O,5µM,–,–,–
COc1ccc(C(=O)NCCn2cc(SCC(=O)Nc3nnc(C)s3)c3ccccc32)cc1,12.6µM,·,–,–
Cc1ccc(C(=O)NC(=S)Nc2cccnc2Cl)cc1,11µM,–,–,–
CC(CN1CCCCC1)OC(=O)c1ccc2c(c1)OCCO2 (centres undefined),–,–,–,–
COc1ccc(-c2csc(C(O)c3ccccc3)n2)cn1 (centres undefined),11µM,·,–,–
CC(C)N(C(=O)[C@H]1C[C@H](CC(=O)NCC23CC4CC(CC(C4)C2)C3)C(=O)N2CCc3c([nH]c4ccc(Cl)cc34)[C@]12C)C(C)C,–,–,–,35.5µM
Cc1ccc2[nH]cc(/C=C/c3cc[n+](C)cc3)c2c1,–,–,–,3.5µM
COc1cc(CN2CCOc3ccc(C(O)c4cccnc4)cc3C2)cc(OC)c1 (centres undefined),·,·,·,–
Cc1cccc(OCCn2c(=O)sc3ccccc32)c1,3.5µM,–,–,–
CCN(CC)S(=O)(=O)c1ccc(C(=O)Nc2nc3c(Cl)cc(Cl)cc3s2)cc1,–,·,·,–
COc1ccc(-n2c(-c3ccccc3)nnc2-c2ccc(Cl)cc2)cc1,–,–,–,–
COc1ccc(OC)c(NC(=O)CN2C(=O)C3(OCCCO3)c3ccccc32)c1,–,–,–,–
O=C(c1cc(-c2ccccc2Cl)on1)N1CCN(C(=O)c2ccco2)CC1,–,–,–,–
CCOC(=O)N1CCc2c(sc3c2c(=O)n(-c2ccc(Cl)cc2)c(=O)n3CC(=O)Nc2ccccc2)C1,·,·,·,–
c1ccc(OCCn2c(COc3ccccc3)nc3ccccc32)cc1,·,·,·,–
O=C1CCN(Cc2cccn2-c2ccccn2)CCN1Cc1ccccc1C(F)(F)F,·,·,·,–
O=S(=O)(c1cccs1)N1CCN(C/C=C/c2ccccc2)CC1,–,–,-118%,–
SMILES,BRCA1 expr act,TCR activator,Akt phos inh,PINK1 expr mod
CCN(CC)c1ccc(C(=O)Nc2cccc(F)c2)cc1,?,–,-115%,–
COC(=O)c1cc(CNC(=O)c2ccccn2)cc(NC(=O)c2ccccc2OC)c1,·,·,·,–
Cc1cnc(C)c(-c2ccc3c(c2)CC(CNC(=O)Cc2c(C)[nH]c4ccccc24)O3)n1 (centres undefined),·,·,·,–
Cn1c(CO)cnc1SCC(=O)c1ccc(F)cc1,10µM,–,–,–
O=C(CCS(=O)(=O)c1ccc(Br)cc1)Nc1ccc2c(c1)OCO2,–,–,–,–
COc1ccc(N2C(N)=NC(N)=NC23CCCC3)cc1,–,–,-105.6%,–
CCOc1cccc(/C(O)=C2/C(=O)C(=O)N(Cc3cccnc3)C2c2ccco2)c1 (centres undefined),–,–,-116%,–
CC(C)=NNC(=O)c1c(O)c2ccccc2[nH]c1=O,–,–,–,40µM
CCOC(=O)Cc1csc(NC(=O)c2cnc3sc(C)cn3c2=O)n1,11.2µM,–,–,–
COc1ccc(Cl)cc1NC(=O)NC1CCCCC1,–,–,-127.4%,–
NNc1nnc2c3cc(F)ccc3n(Cc3ccccc3)c2n1,–,–,–,32µM
CC(C)(C)c1nc2cc(Cl)c([N+](=O)[O-])cc2o1,–,–,–,14.1µM
CCOc1ccc2[nH]c(=O)c(CN(Cc3ccccc3)C(=O)N3CCCC3)cc2c1,–,–,-132%,–
COc1ccc(/C(O)=C2/C(=O)C(=O)N(Cc3cccnc3)C2c2ccco2)cc1OC (centres undefined),–,–,–,–
O=C(NCCN1CCOCC1)c1cnn(-c2ncc3c(n2)-c2ccccc2CC3)c1C1CC1,·,·,·,–
Cc1oc(-c2ccc(Cl)cc2)cc1C(=O)N1CCC1(C)C(=O)O (centres undefined),8.9µM,·,–,–
CN1CCCCCC1C(=O)NCC1Cc2cc(-c3cnccn3)ccc2O1 (centres undefined),·,·,·,–
Cc1ccccc1CNC(=O)Cc1cccs1,13µM,–,–,–
Cc1cnc(C)c(-c2cccc3c2OC(CNC(=O)C2(c4ccc(Cl)cc4)CC2)C3)n1 (centres undefined),·,·,·,–
COC(=O)[C@H](CC(C)C)NC(=O)Cn1cnc(C(=O)Nc2ccc(C)c(C)c2)n1,11µM,–,–,–
CCOc1ccc(N(CC(=O)NCc2ccccc2C)S(C)(=O)=O)cc1,11.2µM,–,–,–
O=C(CCNC(=O)Cn1cnc2ccccc2c1=O)NCC1COc2ccccc2O1 (centres undefined),–,–,-107.0%,–
CC(=O)Nc1sc2c(c1C#N)CCCCC2,–,–,–,–
CCNc1ncc2nc(CCc3ccccc3)c(=O)n(Cc3ccc(F)cc3)c2n1,·,·,·,45µM
Cc1ncc2c(c1CNC(=O)c1ccc3c(c1)OCO3)CCN(C(=O)c1cccc(-n3cccn3)c1)C2,·,·,·,–
SMILES,BRCA1 expr act,TCR activator,Akt phos inh,PINK1 expr mod
O=C(COc1ccc(-c2nnco2)cc1)Nc1c(F)cccc1F,–,–,–,–
Cc1ccc(NC(=O)c2cccc(Cl)c2)nc1,?,–,–,–
Cc1ccc(Nc2ncnc3nc[nH]c23)cc1,11.2µM,·,·,–
COC(=O)c1cn([C@@H]2C[C@@H](C(=O)Nc3cccc(SC)c3)N(C3CCCCCC3)C2)nn1,·,·,·,–
CCCCCCC(=O)Nc1ccc2nc3c(=O)n(C)c(=O)n(C)c3nc2c1C,·,·,·,–
O=[N+]([O-])c1ccc(/C=C2\C=C(C(O)c3ccc([N+](=O)[O-])cc3)c3ccccc32)cc1 (centres undefined),–,·,·,–
O=C(NC(NC(=S)Nc1cccc(C(=O)O)c1)C(Cl)(Cl)Cl)OCc1ccccc1 (centres undefined),–,–,–,–
COc1cccc(C(=O)OCC(=O)Nc2sc3c(c2C(N)=O)CCC3)c1O,–,–,–,–
NC(=S)n1[nH]c(-c2ccc([N+](=O)[O-])cc2)c(N=Nc2ccccc2[N+](=O)[O-])c1=O,–,–,–,–
O=C(CSc1nnc(-c2cccnc2)o1)Oc1ccccc1,–,–,–,–
COc1ccc(NC(=S)NC(=O)c2ccccc2)cn1,11.2µM,–,–,–
COc1ccc(/C=N/NC(=O)c2cc(-c3ccc(C)cc3C)nc3ccccc23)cc1COC(C)=O,–,–,-89%,–
COc1ccc2cc(/C=N/O)c(Cl)nc2c1,7.94µM,–,–,–
O=C(CSc1nnc(-c2ccncc2)o1)Oc1ccccc1,–,–,-92%,–
